Measured values reported in PubChem BioAssay (NCI).
Several values for one entry are separate records, joined by “and”; a condition that tells them apart may be missing. Equal entries are not always repeated. Compounds without any hit were thinned out: in the full panel of roughly 79,000, 15% have a hit. Rule as the data show it: active = growth inhibition above about 70%; inactive = the rest.

What was measured:
[1] = NCI Yeast Anticancer Drug Screen. Data for the rad50 strain (AID 155);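 also: 0% = growth of vehicle-only cultures of the same strain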; details: S. cerevisiae rad50 strain growth inhibition, hits give high values; at 50.0 µM unless noted
Method in brief: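 Relative growth inhibition (compound vs vehicle) was measured in yeast with a defined repair-gene alteration.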

[2] = NCI Yeast Anticancer Drug Screen. Data for the mec2-1 strain (AID 157); details: S. cerevisiae mec2-1 strain, hits give high values; at 50.0 µM unless noted
Method in brief: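 Yeast mec2-1 mutant treated with compound. Readout: growth inhibition vs vehicle controls.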

[3] = NCI Yeast Anticancer Drug Screen. Data for the sgs1 mgt1 strain (AID 161);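 also: 0% = growth of cultures given vehicle only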; details: S. cerevisiae sgs1 mgt1 strain, hits give high values; at 50.0 µM unless noted
Method in brief: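 Inhibition of yeast growth, normalised to vehicle-treated controls, is reported for a strain bearing genetic alterations in DNA damage repair.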

[4] = NCI Yeast Anticancer Drug Screen. Data for the cln2 rad14 strain (AID 165);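 also: 0% = growth equal to vehicle treated cultures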; details: S. cerevisiae cln2 rad14 strain, hits give high values; at 50.0 µM unless noted
Method in brief: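 cln2 rad14 yeast strain; compound exposure; growth inhibition read vs vehicle controls.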

[5] = NCI Yeast Anticancer Drug Screen. Data for the bub3 strain (AID 167); details: S. cerevisiae bub3 mutant strain, hits give high values; at 50.0 µM unless noted
Method in brief: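 Screening used yeast with an engineered genetic alteration affecting cell cycle control. Compound-exposed cultures were compared with vehicle cultures, and reduced growth was taken as inhibition.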

[6] = NCI Yeast Anticancer Drug Screen. Data for the mlh1 rad18 strain (AID 175); details: S. cerevisiae mlh1 rad18 strain growth inhibition, hits give high values; at 50.0 µM unless noted
Method in brief: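 Yeast w/ defined DNA-repair lesions; compound exposure; growth vs vehicle controls → % inhibition.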

Measured: growth inhibition

Cc1cc2ccccc2cn1
inactive: [1] 1% and 29.1% | [2] -23.1% and 16.6% | [3] 5.55% and 19.2% | [4] -30.6% and -34.1% | [5] 5.95% and 10.8% | [6] 4.75% and 24.6%

COc1ccc2c(c1)c(CC(=O)O)c(C)n2Cc1ccccc1
inactive: [1] -13.7% | [2] -16% | [3] -13.7% | [4] -14.8% | [5] 17.4% | [6] -7.65%

O=C(CCCC1CCCCC1)OC1CCCCC1
inactive: [1] 5.3% | [2] 8.4% | [3] 8.7% | [4] -8.05% | [5] -3.9% | [6] -1.3%

O=C(O)C1CCc2ccccc21 (centres undefined)
inactive: [1] -15.8% | [2] -46.5% | [3] -15.2% | [4] -12.2% | [5] -26.6% | [6] -20.1%

NC(=O)C(O)c1c[nH]c2ccccc12 (centres undefined)
inactive: [1] 3.7% | [2] 1.75% | [3] -1.45% | [4] 6.4% | [5] -15% | [6] 8.2%

COC1=CC(=O)CC(C)C12Oc1c(Cl)c(OC)cc(OC)c1C2=O (centres undefined)
inactive: [1] 2% | [2] -14.5% | [3] 20% | [4] 13.4% | [5] 67.1% | [6] 17.9%

O=[N+]([O-])c1ccc2c(c1)S(=O)c1ccccc1-2 (centres undefined)
inactive: [1] -18.1% | [2] -3.65% | [3] -12.4% | [4] 1% | [5] -37.8% | [6] -4.8%

Cc1cc(-c2cc(C)c(O)c(C)c2)cc(C)c1O
inactive: [1] 17.1% and -1.5% | [2] 16.6% and 0.8% | [3] 39.1% and -7.05% | [4] 14.9% and -4.3% | [5] 4.7% and -35.7% | [6] 23.2% and 3.3%

Cc1ccc(O)c(C=NCCN=Cc2cc(C)ccc2O)c1.[Cu+2]
inactive: [1] 1.9% | [2] 5.25% | [3] 6.15% | [4] 8.45% | [5] -20.6% | [6] 13.3%

NCCCOB(OCCCN)OCCCN
inactive: [1] 8.3% | [2] -7.4% | [3] -17.1% | [4] -20.2% | [5] -2.45% | [6] -10.2%

Nc1cc(N)c(N)cc1N
inactive: [1] -30.1% and -6.2% | [2] 16.8% and -29.1% | [3] 13% and -4.9% | [4] -1.7% and 21.8% | [5] 41.7% and -13.9% | [6] 15% and 8.75%

COc1ccc2ncccc2c1[N+](=O)[O-]
inactive: [1] -5.55% | [2] -44.3% | [3] -5.8% | [4] -14.5% | [5] -23.4% | [6] -18.6%

NNC(=O)C(c1ccccc1)c1ccccc1
inactive: [1] 6.4% | [2] -8.95% | [3] -18.8% | [4] 3% | [5] -28.9% | [6] -0.25%

O=S1(=O)OCCOS(=O)(=O)C1(Br)Cc1ccccc1
inactive: [1] -67.7% | [2] -40.6% | [3] -37.5% | [4] -40.4% | [5] -63.8% | [6] -24.2%

Cc1cc2ccccc2c[n+]1CC(O)C[n+]1cc2ccccc2cc1C
inactive: [1] -18.9% | [2] -31.1% | [3] -36.4% | [4] -27.7% | [5] -45% | [6] -0.8%

COc1ccc(C(=O)O)c(Cc2ccc3ccccc3c2)c1
inactive: [1] 0.4% | [2] -4.7% | [3] 4.3% | [4] 10% | [5] -5.95% | [6] 36%

N#CC1CCC[N-]C1.N#CC1CCC[N-]C1.[Cl][Pt+2][Cl] (centres undefined)
inactive: [1] 50.6% | [2] 4.75% | [3] 32.4% | [4] 21.1% | [5] 4.3% | [6] 42.4%

Nc1ccc2ncc(Nc3ccc(F)cc3)nc2c1
inactive: [1] 37.7% | [2] -22.6% | [3] 25.1% | [4] 23.4% | [5] 17.8% | [6] 15.6%

CC(=O)OCC1OC(n2c3c(c(-c4cccc5ccccc45)c(C#N)c2=S)CCCC3)C(OC(C)=O)C(OC(C)=O)C1OC(C)=O (centres undefined)
inactive: [1] -1.25% | [2] -5.3% | [3] 14% | [4] 6.15% | [5] -5.8% | [6] 12.7%

Cc1noc(NC(=O)Nc2ccccc2F)c1C#N
inactive: [1] -24.3% | [2] -10.4% | [3] -33.1% | [4] 26.9% | [5] -15.9% | [6] -2.25%

CNCCCn1c2ccccc2c2c3c(c(-c4ccsc4)cc21)C(=O)NC3=O
inactive: [1] -1.75% | [2] -8.7% | [3] -19.9% | [4] -4.3% | [5] -7.8% | [6] -40.5%

O=c1c2ccccc2[nH]c(=S)n1CCc1ccccn1
inactive: [1] 2.35% | [2] 6.9% | [3] 64.6% | [4] 8.55% | [5] 14.3% | [6] -7.65%

O=NN(CCCl)C(=O)Oc1ccccc1
inactive: [1] -1.95% | [2] -10.6% | [3] -0.05% | [4] 0.15% | [5] -1.9% | [6] -11.3%

CC(C)c1ccccc1NC(=O)CCC(=O)NN
inactive: [1] -11.1% | [2] -7.95% | [3] -7.95% | [4] 6.1% | [5] -17.8% | [6] -11.7%
